Hit rate of the full screen: of about 100,000 compounds, about 770 (0.77%) were called active. The sample holds actives, similar compounds and a random draw of the others, so the mix is not that of the screen. Values without a mark were called inactive. Rule as the data show it: active = inhibition above about 50%; inactive = the rest.

Results on 98 compounds are retold here after PubChem BioAssay AID372 (MTDP, 2006).

The assay addresses Gag-Pol polyprotein (Human immunodeficiency virus type 1 group M subtype B (isolate HXB2)) (UniProt P04585). Put plainly: RNase H inhibition, HIV 1 Gag Pol polyprotein, FRET biochemical assay, screening (AID 372). The note with it: HIV-1 RT RNase H, FRET RNA/DNA substrate fluorescence; at 10 µM; hits give high values.
In general, inhibition refers to the share of the control response that was lost under treatment. As to `Cc1ccc(N2C(=O)/C(=C/c3ccco3)C(=O)NC2=S)cc1`, the inhibition was 9%. In the case of `Cc1ccccc1CNS(=O)(=O)c1cccs1` it was 0%; in that of `CCN(CC)c1ccc(/C=N/Nc2nc(-c3cc4cccc(OC)c4oc3=O)cs2)c(O)c1`, 53% (active). `Cc1ccc(-n2nc3ccc(NC(=O)c4ccc([N+](=O)[O-])cc4)cc3n2)cc1Cl`: the inhibition is 53% (active). In the case of `CN(C(=O)c1ccc(Cl)c([N+](=O)[O-])c1)c1ccccc1`, the inhibition is 17%. The same measure for `O=C(/C=C/c1ccco1)Nc1ccc2nn(-c3ccccc3)nc2c1`: 24%. `CCC(=O)c1cc(Cl)ccc1NC(=O)c1ccc(Br)cc1`: the inhibition was 10%. In the case of `COc1ccc(OC)c(N(CC(=O)Nc2ccccc2F)S(C)(=O)=O)c1` it was 8%. The same measure for `CCSc1nnc(NC(=O)c2cnccn2)s1`: 57% (active); for `Cc1ccccc1N1C(=O)NC(=O)/C(=C\c2cccn2-c2ccc(Cl)cc2)C1=O`: 42%.

Take `COc1cccc(/C=N/NC(=O)c2ccccc2O)c1`: the inhibition was 11%. The same measure for `O=C1NC(=S)S/C1=C/c1ccc(O)c(Br)c1`: 3%; for `O=C(Nc1ccc2nn(-c3ccc(F)cc3)nc2c1)c1ccc([N+](=O)[O-])cc1`: 16%. The same measure for `CCOc1cc(/C=C2/SC(=S)NC2=O)cc([N+](=O)[O-])c1OCCCOc1ccc(Cl)cc1`: 27%. The same measure for `COc1ccc(/C=N/NC(=O)c2ccn[nH]2)cc1COc1ccc(Cl)cc1Cl`: 5%; for `O=C(/C=C/c1ccc(-c2cc(Cl)ccc2Cl)o1)c1ccc(F)cc1`: 52% (active); for `CCOC(=O)c1c(NC(=O)Cc2cccs2)sc(C(=O)Nc2cc(C(F)(F)F)ccc2Cl)c1C`: 16%.

On to `Cc1ccc(C(=O)Oc2ccccc2C(=S)N2CCOCC2)cc1`, for which the inhibition is 0%. In the case of `O=c1nc(/C=C/c2ccc(-c3ccc([N+](=O)[O-])cc3Cl)o2)cc(C(F)(F)F)[nH]1` it was 20%; in that of `COc1ccc(C(=O)Nc2nccs2)c(OC)c1`, 4%; in that of `N=C1S/C(=C\c2ccc(-c3ccccc3F)o2)C(=O)N1c1ccc2c(c1)OCO2`, 30%.

`N#Cc1c(-c2ccccc2)cc(-c2ccco2)c(C#N)c1N`: the inhibition was 18%.

With `COc1cccc(OCCOc2ccccc2/C=C2/SC(=S)NC2=O)c1`, the inhibition is 22%. In the case of `N#C/C(=C\c1ccccc1[N+](=O)[O-])C(N)=O` it was 0%; in that of `O=C(Cn1cc(/C=C2/C(=O)NC(=S)N(c3cccc(Cl)c3)C2=O)c2ccccc21)Nc1ccccc1`, 55% (active); in that of `CCOC(=O)Cc1csc(N/N=C\c2c(Cl)ccc(Cl)c2Cl)n1`, 20%. The same measure for `O=C1N=c2ccccc2=C1c1sc(=S)[nH]c1O`: 6%; for `N#Cc1ccccc1COc1ccc(/C=C2/SC(=S)NC2=O)cc1Br`: 52% (active).

With `Cc1ccc(S(=O)(=O)Oc2ccc(/C=C3\SC(=S)NC3=O)cc2)cc1`, the inhibition is 29%. `N#C/C(=C/c1ccc(Cl)cc1)C(=O)Nc1ccc(Cl)cc1`: the inhibition is 3%. The same measure for `COc1cc(C(=O)NC(=S)Nc2cccc(-c3nc4ncccc4o3)c2C)cc(OC)c1OC`: 17%.

As to `Cc1ccc(N=C2NC(=O)/C(=C/c3ccc(-c4ccc(Cl)c([N+](=O)[O-])c4)o3)S2)cc1Cl`, the inhibition is 31%. The same measure for `COc1ccc(-c2nc3cc(NC(=O)c4ccc(C)c([N+](=O)[O-])c4)ccc3o2)cc1OC`: 3%; for `CCOC(=O)c1ccccc1NC(=O)COc1ccc(Cl)cc1C`: 50% (active); for `COC(=O)c1c(N)sc2c1CCc1ccccc1-2`: 9%. In the case of `COc1ccc(OC)c(/C=C/C(=O)c2c(-c3ccccc3)c3cc(Cl)ccc3[nH]c2=O)c1` it was 50% (active); in that of `COc1ccc(C=C2C(=O)NC(=S)NC2=O)cc1OC(=O)c1cccc2ccccc12`, 26%. The same measure for `CS(=O)(=O)N(Cc1ccc(C(=O)Nc2cccc(C(F)(F)F)c2)cc1)c1cccc(Cl)c1`: 0%; for `COc1ccc(-c2csc(/C(C#N)=C\Nc3cc(Cl)ccc3Cl)n2)cc1OC`: 40%.

For `O=C(Nc1ccc2oc(-c3ccccc3)nc2c1)c1ccc([N+](=O)[O-])o1`, the inhibition was 6%. In the case of `Nc1ccc(C2=Nc3cccc4cccc(c34)N2)cc1` it was 56% (active); in that of `CCOC(=O)C1=C(C)N=c2s/c(=C\c3cccc(OCc4ccccc4Cl)c3)c(=O)n2C1c1ccc(Cl)cc1` (stereo not drawn), 11%; in that of `O=C(N/N=C/c1sc2ccccc2c1Cl)c1ccncc1`, 16%. In the case of `Cc1ccc(C(=O)Nc2ccc(-c3nc4cc(Cl)cc(Cl)c4o3)cc2)cc1` it was 11%.

Take `N#C/C(=C\Nc1ccccc1Cl)c1nc(-c2ccc(Br)cc2)cs1`: the inhibition is 2%. Take `CCCC(=O)Nc1ccc(NC(=O)c2ccc(-c3ccc([N+](=O)[O-])cc3OC)o2)cc1`: the inhibition is 56% (active).

As to `C(=N/Nc1nc2ccccc2o1)/c1ccc(N2CCOCC2)cc1`, the inhibition was 20%. `CC1(C)C(c2ccccc2)=[N+]([O-])C2(CCCCC/C2=N\NC(N)=O)N1O` (stereo not drawn): the inhibition is 0%. The same measure for `CCOc1ccc(-c2nc3cc(NC(=S)NC(=O)c4ccccc4Br)ccc3o2)cc1`: 20%; for `Cc1cc(/C=C2/SC(=S)NC2=O)c(C)n1-c1ccc(Cl)cc1`: 2%. `CCOC(=O)COc1c(Cl)cc(/C=C2\C(=O)NC(=O)N(c3ccc(F)cc3)C2=O)cc1Cl`: the inhibition was 2%. For the compound `CCOc1cc(/C=C(/C#N)C(=O)Nc2ccc(O)cc2)ccc1OC`, the inhibition is 8%.

Regarding `CCc1c(C)sc(NC(=O)c2cccc(Br)c2)c1C(=O)OC`, the inhibition was 16%. The same measure for `O=C(NC(=S)Nc1cccc(NC(=O)c2ccc(Cl)cc2Cl)c1)c1ccco1`: 11%; for `C=C(C)COc1ccc2oc(-c3ccccc3)c(C(=O)OCC)c2c1`: 0%. On to `CCN1C(=O)/C(=C2\SC(=S)N(c3ccc(Br)cc3)C2=O)c2ccccc21`, for which the inhibition is 57% (active). The same measure for `O=C(COC(=O)c1cc(-c2ccccc2)nc2ccc(Cl)cc12)c1ccc([N+](=O)[O-])cc1`: 4%; for `O=C(O)c1ccc(-c2ccc(/C=N/N3C(=O)C4C5C=CC(CC5)C4C3=O)o2)cc1` (stereo not drawn): 2%. The same measure for `COc1ccccc1NC(=O)Cc1ccc(F)cc1F`: 0%; for `COc1ccc(OCC(=O)N/N=C/c2ccc(OC)c(Br)c2)cc1`: 2%; for `COc1ccc(CC(=O)NNC(=O)c2ccc(Cl)cc2)cc1OC`: 9%.

As to `NC(=O)CSc1nc(-c2ccccc2)c(-c2ccccc2)o1`, the inhibition is 37%. The same measure for `CCOc1cc(/C=N/NC(=O)c2ccncc2)ccc1OC(=O)c1ccco1`: 5%; for `O=C1OC(/C=C/c2ccccc2)=NC/1=C/c1ccc(-c2ccc3c(c2)C(=O)NC3=O)o1`: 33%. Consider `CCN(CC)C(=O)c1sc(NC(=O)c2cc(OC)cc(OC)c2)c(C(=O)OC)c1C`, for which the inhibition is 10%. The same measure for `COc1ccc(S(=O)(=O)N(CCc2ccccc2)CC(=O)NCC2CCCO2)cc1` (stereo not drawn): 2%; for `COc1cc(C2CC(=O)NC(SCc3ccccc3)=C2C#N)ccc1O` (stereo not drawn): 6%; for `COc1ccc(-n2nnnc2SCC(=O)Nc2c(C)cc(C)cc2C)cc1`: 12%. The same measure for `N#C/C(=C\c1cn(CC(=O)Nc2ccccc2)c2ccccc12)C(=O)Nc1ccccc1`: 0%; for `COC(=O)c1ccc(NC(=O)c2ccc3c(c2)C(=O)N(c2cccc([N+](=O)[O-])c2)C3=O)cc1`: 10%; for `COc1ccc(CCNC(=O)COc2ccc(Cl)cc2Br)cc1OC`: 54% (active).

As to `CCOC(=O)C1=C(C)N=c2s/c(=C\c3ccc(-c4cccc([N+](=O)[O-])c4)o3)c(=O)n2C1c1ccc(C)cc1` (stereo not drawn), the inhibition was 19%. The same measure for `COc1ccc(C(=O)NC(=S)Nc2ccc3oc(-c4cccc(F)c4)nc3c2)cc1[N+](=O)[O-]`: 41%. The same measure for `O=C(O)C1CCCCC1C(=O)NCc1ccccc1` (stereo not drawn): 0%. With `CN=C(Nc1ccc2c(c1)OCO2)SC1CC(=O)N(c2ccc(Cl)cc2)C1=O` (stereo not drawn), the inhibition was 12%. For `CNC(=O)C(=O)NCCN1CCN(S(=O)(=O)c2ccc([N+](=O)[O-])cc2)CC1`, the inhibition is 0%. As for `O=C(NN1C(=O)/C(=C/c2ccc(Br)cc2)SC1=S)c1ccncc1`, the inhibition was 5%. The same measure for `COC(=O)C1=C(C)NC(=O)/C1=C\c1ccccc1`: 8%. In the case of `Cc1ccc(N=Cc2c(O)n(C3CCCCC3)c(=O)n(C3CCCCC3)c2=O)cc1C` it was 6%; in that of `Oc1ccc(/C=N/n2c(-c3ccccc3)n[nH]c2=S)cc1O`, 55% (active). The same measure for `O=C(O/N=C/c1ccc([N+](=O)[O-])cc1)c1cccs1`: 1%; for `O=C(Nc1ccc(-c2nc3ccccc3[nH]2)cc1)c1cc2ccccc2o1`: 51% (active); for `COc1ccc(C(=O)NC(=S)Nc2ccc(-c3nc4ccc(C)cc4o3)cc2)cc1Br`: 60% (active). For `COc1cc(/C=C(\C#N)C(N)=S)ccc1OCc1ccccc1`, the inhibition is 10%. In the case of `COc1ccc(S(=O)(=O)N(Cc2ccccc2)c2ccccc2C(=O)NC(C)c2ccccc2)cc1` (stereo not drawn) it was 26%; in that of `Cc1ccc(-c2ccccc2)n1-c1ccccc1C(=O)O`, 12%; in that of `Cc1ccc2cccc(OS(=O)(=O)c3cc(Cl)c(Cl)cc3Cl)c2n1`, 43%. On to `O=C(c1nn2c(C(F)(F)F)cc(-c3cccs3)nc2c1Br)N1CCOCC1`, for which the inhibition is 0%. Turning to `Cc1ccc(/C(N)=N/OC(=O)c2ccc(C)cc2Cl)cc1`, the inhibition was 10%.

`COc1ccc2oc(=O)c(-c3nnc(Nc4cccc(C)c4)s3)cc2c1`: the inhibition is 50% (active). As for `Cc1c(NC(=S)NC(=O)/C=C/c2ccccc2)cccc1-c1nc2ncccc2o1`, the inhibition is 52% (active). The same measure for `O=c1c(O)c(-c2ccc3c(c2)OCO3)oc2ccccc12`: 0%. The same measure for `COc1cc(/C=C2/C(=O)NC(=O)N(Cc3ccco3)C2=O)ccc1OCC(N)=O`: 0%; for `COc1ccc(N2C(=O)NC(=O)/C(=C/c3ccc(I)o3)C2=O)cc1`: 11%.

On to `O=C(COc1ccc(Cl)cc1Cl)n1cc([N+](=O)[O-])cn1`, for which the inhibition was 6%.

As to `O=C(COc1ccc(Cl)cc1Cl)Nc1ccccc1F`, the inhibition is 27%. The same measure for `Cc1ccc2c(c1)N(C(=O)CN1C(=O)c3ccccc3C1=O)C(C)(C)c1ssc(=S)c1-2`: 10%. The same measure for `Cc1ccc(-n2nc3ccc(NC(=O)/C=C\c4cccc([N+](=O)[O-])c4)cc3n2)cc1`: 59% (active).
